This passage reports outcome and AC50 results from PubChem BioAssay (EPA / NIEHS).

The source made the active and inactive calls. The calls were made as follows: active = hit-call score of the fitted dose curve at least 0.9, where 1 is the maximum; inactive = score below 0.9.

The nature of assay [1]: ATG_E_Box_CIS: Attagene CIS-FACTORIAL HepG2 Assay for human Enhancer Box (E-box) (AID 2282936). The following applies: HepG2 E-box cis-reporter transcription, actives raise or lower the signal. In outline:
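DMSO served as negative control and baseline for bidirectional fitting. Human hepatoma HepG2 cells, transiently transfected with cis-reporter constructs, were dosed 24 h; reporter mRNA read by RT-PCR and capillary electrophoresis.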

The nature of assay [2]: ATG_M_61_CIS: Attagene CIS-FACTORIAL HepG2 Assay for M61 Transcription Factor (Internal Marker) (AID 2282937). Conditions: HepG2 Attagene CIS-FACTORIAL M61 internal marker reporter; actives raise or lower the signal. Put shortly: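 HepG2 cells transiently transfected with multiplexed cis-promoter reporter units reporting endogenous transcription factor activity, measured 24 h after dosing. Reporter mRNA quantified by RT-PCR and capillary electrophoresis; bidirectional fit against DMSO baseline.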

Assay [3] can be described thus: ATG_EGR_CIS: Attagene CIS-FACTORIAL HepG2 Assay for human Early Growth Response 1 (EGR1) (AID 2282938). The following applies: HepG2 Attagene CIS-FACTORIAL EGR reporter mRNA; actives raise or lower the signal. Put shortly: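 HepG2 cells transiently transfected with cis-element-driven multiplexed reporter units, dosed for 24 h. EGR1-element reporter mRNA quantified by RT-PCR, 6-FAM labelling, HpaI digestion and capillary electrophoresis; bidirectional fit versus DMSO.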

Assay [4] is described as follows: ATG_M_19_CIS: Attagene CIS-FACTORIAL HepG2 Assay for M19 Transcription Factor (Internal Marker) (AID 2282939). The following applies: HepG2 Attagene CIS-FACTORIAL M19 internal marker reporter; actives raise or lower the signal. In outline: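 Following a 24 h exposure, RNA from transfected HepG2 cells was reverse-transcribed, PCR-amplified with reporter-specific primers, end-labelled with 6-FAM and HpaI-digested before capillary separation. Values represent gain or loss versus DMSO.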

Assay [5] in a line: ATG_ERE_CIS: Attagene CIS-FACTORIAL HepG2 Assay for Estrogen Response Element (ERE) (AID 2282940). Conditions: HepG2 ERE cis-reporter, Attagene RNA transcript; actives raise or lower the signal. Put shortly:
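HepG2, transient cis-reporter units, 24 h exposure. RNA isolated, oligo(dT) RT, reporter-specific PCR, FAM extension, HpaI cut, CE detection. Gain/loss-of-signal vs DMSO.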

Assay [6] in a line: ATG_Ets_CIS: Attagene CIS-FACTORIAL HepG2 Assay for human Erythroblast Transformation Specific (ETS) (AID 2282941). Conditions: HepG2 ETS cis-reporter transcription, actives raise or lower the signal. In outline:
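HepG2 cells transfected with multiple cis-regulated reporter units measuring endogenous ETS-driven transcription, 24 h after dosing. Reporter mRNA quantified by RT-PCR with capillary electrophoresis; bidirectional fit relative to DMSO.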

Assay [7] addresses Hepatocyte nuclear factor 3-beta (Homo sapiens) (UniProt Q9Y261). Put plainly: ATG_FoxA2_CIS: Attagene CIS-FACTORIAL HepG2 Assay for human Forkhead box A2 (FOXA2) (AID 2282942). Conditions: HepG2 cis-reporter transcription factor activity, 24 h; actives raise or lower the signal. In outline:
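HepG2 transiently transfected with a multiplexed cis-promoter reporter library read endogenous FOXA2 activity. After 24 h compound exposure, reporter mRNA was quantified by RT-PCR, HpaI digestion and capillary electrophoresis. Bidirectional fit against DMSO.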

Assay [8] is described as follows: ATG_FoxO_CIS: Attagene CIS-FACTORIAL HepG2 Assay for human Forkhead box O (FoxO) (AID 2282943). Conditions: HepG2 Attagene cis-reporter, FoxO element, mRNA; actives raise or lower the signal. In outline:
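Endogenous transcription factor activity read from multiplexed cis-promoter reporter transcripts in transiently transfected HepG2, 24 h after dosing. Reporter RNA measured via RT-PCR plus capillary electrophoresis of FAM-labeled products; gain or loss relative to DMSO.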

A short description of assay [9]: ATG_GATA_CIS: Attagene CIS-FACTORIAL HepG2 Assay for human GATA Binding Protein (AID 2282944). Conditions: HepG2 GATA cis-element reporter, Attagene multiplex mRNA; actives raise or lower the signal. Put shortly:
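DMSO serves as negative control and baseline for bidirectional fitting of reporter mRNA changes. HepG2 cells bearing transiently transfected cis-promoter reporters were exposed 24 h; transcripts detected via RT-PCR and capillary electrophoresis.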

The nature of assay [10]: ATG_GLI_CIS: Attagene CIS-FACTORIAL HepG2 Assay for human Zinc Finger Protein GLI1 (AID 2282945). Conditions: HepG2, Attagene cis-factorial reporter mRNA, GLI element; actives raise or lower the signal. Put shortly: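 Bidirectional curve fits relative to DMSO, using reporter mRNA levels from RT-PCR plus capillary electrophoresis. Cells were HepG2 transiently carrying cis-regulated reporter constructs, harvested 24 h after dosing.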

The target of assay [11] is Bile acid receptor (Homo sapiens) (UniProt Q96RI1). Put plainly: ATG_IR1_CIS: Attagene CIS-FACTORIAL HepG2 Assay for human Nuclear Receptor Subfamily 1 Group H Member 4 (NR1H4), IR1 submotif (AID 2282946). The following applies: IR1 reporter transcription, actives raise or lower the signal. In outline: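 Cells (human HepG2) carry transiently transfected cis-promoter reporter transcription units. Compounds are incubated 24 h, total RNA is reverse-transcribed and amplified, and labelled fragments are resolved by capillary electrophoresis. Curves use DMSO as baseline.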
Bile acid receptor (Homo sapiens), sequence (Q96RI1 whole entry, looked up, the tested form may be a part): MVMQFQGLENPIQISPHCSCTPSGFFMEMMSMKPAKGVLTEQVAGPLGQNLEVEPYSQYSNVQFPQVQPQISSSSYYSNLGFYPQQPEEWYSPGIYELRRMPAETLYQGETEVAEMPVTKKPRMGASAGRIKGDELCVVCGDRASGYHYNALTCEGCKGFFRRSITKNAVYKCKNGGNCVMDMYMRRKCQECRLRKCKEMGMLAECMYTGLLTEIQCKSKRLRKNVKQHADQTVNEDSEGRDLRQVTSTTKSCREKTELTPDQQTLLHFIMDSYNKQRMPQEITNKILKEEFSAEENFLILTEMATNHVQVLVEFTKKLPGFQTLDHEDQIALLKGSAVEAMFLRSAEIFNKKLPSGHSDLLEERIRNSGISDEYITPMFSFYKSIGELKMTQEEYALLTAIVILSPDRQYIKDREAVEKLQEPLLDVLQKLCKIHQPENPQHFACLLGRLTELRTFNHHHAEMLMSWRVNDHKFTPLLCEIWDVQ

A short description of assay [12]: ATG_GRE_CIS: Attagene CIS-FACTORIAL HepG2 Assay for human Glucocorticoid Response Elements (GRE) (AID 2282947). Conditions: HepG2 GRE cis-reporter, Attagene multiplex mRNA; actives raise or lower the signal. Put shortly:
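Assay uses human hepatoma HepG2 cells transfected with cis-promoter reporter units, exposed 24 h. mRNA from reporters detected by RT-PCR plus capillary electrophoresis; DMSO serves as negative control and baseline.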

Assay [13] in a line: ATG_ISRE_CIS: Attagene CIS-FACTORIAL HepG2 Assay for human Interferon Regulatory Factor 1 (IRF1) binding to an Interferon-Stimulated Response Element (ISRE) (AID 2282948). The following applies: HepG2 ISRE cis-reporter (Attagene), mRNA transcription readout; actives raise or lower the signal. Put shortly: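 Transiently transfected HepG2 cells carrying cis-element reporter units, dosed 24 hours. Reporter mRNA quantified by RT-PCR, fluorescent primer extension, HpaI digestion and capillary electrophoresis. Bidirectional fitting relative to DMSO.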

The nature of assay [14]: ATG_M_32_CIS: Attagene CIS-FACTORIAL HepG2 Assay for M32 Transcription Factor (Internal Marker) (AID 2282949).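 Also: background control marker of the multiplexed CIS panel rather than a real target.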 Conditions: HepG2 Attagene cis-factorial M32 reporter, mRNA; actives raise or lower the signal. Put shortly: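 Following 24 h chemical exposure of HepG2 cells transiently expressing cis-promoter reporter constructs, reporter transcript levels were determined by RT-PCR with fluorescent labelling and capillary electrophoresis, then fitted bidirectionally against DMSO.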

Assay [15] is described as follows: ATG_M_06_CIS: Attagene CIS-FACTORIAL HepG2 Assay for M06 Transcription Factor (Internal Marker) (AID 2282950). The following applies: HepG2 Attagene CIS-FACTORIAL M06 internal marker reporter; actives raise or lower the signal. In outline: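 Fluorescence-labelled RT-PCR products from cis-promoter reporter units, cut with HpaI and resolved by capillary electrophoresis, give the signal. Cells are human HepG2, dosed for 24 h. Serves as background control, fitted relative to DMSO.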

Assay [16] addresses Hypoxia-inducible factor 1-alpha (Homo sapiens) (UniProt Q16665). Put plainly: ATG_HIF1a_CIS: Attagene CIS-FACTORIAL HepG2 Assay for human Hypoxia Inducible Factor 1 (HIF1A) (AID 2282951). Conditions: HepG2 Attagene cis-factorial HIF1a reporter transcription; actives raise or lower the signal. Put shortly:
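HepG2 cells transiently transfected with multiple cis-regulated reporter transcription units measure endogenous transcription factor activity. After 24 h exposure, reporter mRNA is quantified by RT-PCR with 6-FAM labelling, HpaI digestion and capillary electrophoresis. Bidirectional fitting against DMSO.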

The target in assay [17] is Hepatocyte nuclear factor 6 (Homo sapiens) (UniProt Q9UBC0). Put plainly: ATG_HNF6_CIS: Attagene CIS-FACTORIAL HepG2 Assay for human Hepatocyte Nuclear Factor 6 (HNF6) (AID 2282952). Conditions: HepG2 Attagene cis-factorial HNF6 reporter transcription; actives raise or lower the signal. In outline:
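HepG2 cells transiently transfected with cis-element-driven multiple reporter transcription units, dosed 24 h; reporter mRNA quantified by RT-PCR, FAM primer extension, HpaI digestion and capillary electrophoresis; bidirectional fit versus DMSO baseline.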

The target in assay [18] is Heat shock factor protein 1 (Homo sapiens) (UniProt Q00613). In words: ATG_HSE_CIS: Attagene CIS-FACTORIAL HepG2 Assay for human Heat Shock Transcription Factor 1 (HSE) (AID 2282953). The following applies: HepG2 HSE cis-reporter, Attagene RNA transcription; actives raise or lower the signal. Put shortly:
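After a 24 h incubation with test chemical, transfected HepG2 cells were harvested for RNA; reporter transcripts were measured by RT-PCR and capillary electrophoresis. Values reflect gain or loss of signal relative to DMSO.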

The nature of assay [19]: ATG_MRE_CIS: Attagene CIS-FACTORIAL HepG2 Assay for human Metal Responsive Element (MRE) (AID 2282954). The following applies: HepG2 MRE cis-reporter transcription, Attagene multiplex; actives raise or lower the signal. Put shortly:
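After a 24 h chemical exposure, transiently transfected HepG2 cells yield RNA whose reporter sequences are amplified, FAM-labelled and sized by capillary electrophoresis. Curves are fitted bidirectionally relative to DMSO.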

Assay [20] in a line: ATG_PBREM_CIS: Attagene CIS-FACTORIAL HepG2 Assay for human Phenobarbital-responsive Enhancer Module (PBREM) (AID 2282955). Conditions: HepG2 PBREM cis-reporter, Attagene multiplexed transcription; actives raise or lower the signal. Put shortly: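 HepG2 cells transiently transfected with multiple cis-regulated reporter units measure endogenous transcription factor activity; 24 h compound exposure. Reporter mRNA quantified by RT-PCR, fluorescent labelling, HpaI digestion and capillary electrophoresis; bidirectional fit versus DMSO.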

Hepatocyte nuclear factor 3-beta (Homo sapiens), sequence (Q9Y261 whole entry, looked up): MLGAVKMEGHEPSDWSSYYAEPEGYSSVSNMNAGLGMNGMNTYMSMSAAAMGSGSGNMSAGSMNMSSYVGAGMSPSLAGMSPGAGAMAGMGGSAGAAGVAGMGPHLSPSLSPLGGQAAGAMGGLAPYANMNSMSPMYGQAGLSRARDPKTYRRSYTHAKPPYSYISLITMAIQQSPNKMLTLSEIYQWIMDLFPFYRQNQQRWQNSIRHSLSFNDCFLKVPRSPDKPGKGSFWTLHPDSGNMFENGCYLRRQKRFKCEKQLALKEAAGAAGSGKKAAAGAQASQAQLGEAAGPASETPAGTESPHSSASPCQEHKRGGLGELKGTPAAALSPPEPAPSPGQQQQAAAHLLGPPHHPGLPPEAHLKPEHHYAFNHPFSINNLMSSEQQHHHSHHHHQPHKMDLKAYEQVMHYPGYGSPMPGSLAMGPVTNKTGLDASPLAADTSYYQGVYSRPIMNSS
Hypoxia-inducible factor 1-alpha (Homo sapiens), sequence (Q16665 whole entry, looked up): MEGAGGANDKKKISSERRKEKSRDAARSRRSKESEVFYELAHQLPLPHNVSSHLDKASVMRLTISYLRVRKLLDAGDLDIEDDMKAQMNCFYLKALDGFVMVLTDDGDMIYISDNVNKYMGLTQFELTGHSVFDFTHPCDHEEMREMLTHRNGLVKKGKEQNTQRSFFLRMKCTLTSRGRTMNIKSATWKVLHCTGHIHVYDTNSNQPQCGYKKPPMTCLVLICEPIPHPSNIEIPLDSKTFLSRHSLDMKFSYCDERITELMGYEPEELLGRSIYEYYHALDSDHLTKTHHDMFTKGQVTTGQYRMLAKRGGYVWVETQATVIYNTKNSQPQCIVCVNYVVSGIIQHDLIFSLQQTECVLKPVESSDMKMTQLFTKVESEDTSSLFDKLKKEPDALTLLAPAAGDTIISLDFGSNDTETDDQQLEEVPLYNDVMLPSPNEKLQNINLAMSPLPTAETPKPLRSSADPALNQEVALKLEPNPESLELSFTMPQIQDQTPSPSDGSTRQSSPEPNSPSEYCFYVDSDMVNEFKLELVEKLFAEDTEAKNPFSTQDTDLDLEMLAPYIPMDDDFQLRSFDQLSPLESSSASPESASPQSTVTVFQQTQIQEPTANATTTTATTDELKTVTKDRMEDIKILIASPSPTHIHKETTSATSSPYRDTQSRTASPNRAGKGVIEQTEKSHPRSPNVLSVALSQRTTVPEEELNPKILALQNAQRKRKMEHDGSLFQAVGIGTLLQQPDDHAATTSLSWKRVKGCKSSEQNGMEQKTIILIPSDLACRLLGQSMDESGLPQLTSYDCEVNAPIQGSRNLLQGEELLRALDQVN
Heat shock factor protein 1 (Homo sapiens), sequence (Q00613 whole entry, looked up): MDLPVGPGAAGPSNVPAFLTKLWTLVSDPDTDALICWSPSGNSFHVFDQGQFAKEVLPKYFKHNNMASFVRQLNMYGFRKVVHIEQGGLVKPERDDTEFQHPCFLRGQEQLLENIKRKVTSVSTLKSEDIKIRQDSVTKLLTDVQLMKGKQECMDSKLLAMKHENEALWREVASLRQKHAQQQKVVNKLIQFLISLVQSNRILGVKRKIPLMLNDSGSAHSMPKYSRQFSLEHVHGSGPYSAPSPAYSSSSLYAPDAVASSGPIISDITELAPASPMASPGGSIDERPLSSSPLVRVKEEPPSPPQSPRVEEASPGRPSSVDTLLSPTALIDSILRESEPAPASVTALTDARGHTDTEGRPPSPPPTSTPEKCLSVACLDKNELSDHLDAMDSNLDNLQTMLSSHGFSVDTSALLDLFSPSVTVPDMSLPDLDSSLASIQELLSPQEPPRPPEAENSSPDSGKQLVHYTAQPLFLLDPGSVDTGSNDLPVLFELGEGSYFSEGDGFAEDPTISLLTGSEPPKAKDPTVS
Hepatocyte nuclear factor 6 (Homo sapiens), sequence (Q9UBC0 whole entry, looked up): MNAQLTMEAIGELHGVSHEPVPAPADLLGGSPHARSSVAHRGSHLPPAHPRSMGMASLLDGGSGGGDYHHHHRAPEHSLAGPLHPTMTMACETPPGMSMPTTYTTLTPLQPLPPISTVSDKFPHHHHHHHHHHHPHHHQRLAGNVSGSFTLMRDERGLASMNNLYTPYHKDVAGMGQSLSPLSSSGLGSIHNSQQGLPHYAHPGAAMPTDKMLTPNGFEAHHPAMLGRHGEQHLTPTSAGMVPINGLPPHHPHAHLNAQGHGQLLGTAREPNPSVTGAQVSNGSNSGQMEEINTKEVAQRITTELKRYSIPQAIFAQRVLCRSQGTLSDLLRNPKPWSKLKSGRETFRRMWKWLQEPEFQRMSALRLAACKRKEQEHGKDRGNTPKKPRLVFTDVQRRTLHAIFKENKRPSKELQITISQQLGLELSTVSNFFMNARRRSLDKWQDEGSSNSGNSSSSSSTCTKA

The AC50 is the concentration at which the activity in the assay is half-maximal. For the compound `CC=C1CC2C=CC1C2` (stereo not given), the outcome in assay [1], in assay [2], in [3], in assay [4], in [5] and in [6] was inactive. The compound was called inactive in [7], in assay [8], in assay [9], in [10], in [11] and in assay [12]. Also, the compound was classed as inactive in [13], in assay [14], in assay [15], in [16], in [17] and in [18]. The result in assay [20] was inactive. The AC50 in assay [19] is 87.6 µM (active).

`C=CC(=O)OCCOC1C2CCC1C1CC=CC12` (stereo not given): the outcome in [1], in assay [2], in assay [3], in assay [4], in assay [5] and in assay [6] was inactive. Besides, the compound was called inactive in assay [7], in [8], in assay [9], in assay [10], in [11] and in assay [12]. In addition, the compound was called inactive in [13], in [14], in [15], in [16], in [17] and in [18]. In assay [19], the result was inactive.

In the case of `O=C(O)CC(C(=O)O)C(CC(=O)O)C(=O)O` (stereo not given), the result in assay [1], in assay [2], in [3], in assay [4], in assay [5] and in assay [6] was inactive. The compound was called inactive in assay [7], in assay [8], in assay [9], in [10], in assay [11] and in [12]. Moreover, the compound was classed as inactive in [13], in [14], in assay [15], in assay [16], in [17] and in assay [18]. The outcome in assay [19] and in [20] was inactive.

Turning to `CCCCCCCC(C)=O`, the outcome in [1], in assay [2], in assay [3], in assay [4], in [5] and in assay [6] was inactive. Further, the result in assay [7], in [8], in assay [9], in assay [10], in assay [11] and in assay [12] was inactive. In addition, the outcome in assay [13], in assay [14], in [15], in assay [16], in assay [17] and in assay [18] was inactive. Moreover, the compound was called inactive in assay [19].

As for `CO[Si](CCC1CCC2OC2C1)(OC)OC` (stereo not given), the outcome in assay [1], in [2], in assay [3], in assay [4], in assay [5] and in [6] was inactive. The outcome in assay [7], in [8], in [9], in assay [10], in assay [11] and in assay [12] was inactive. In addition, the compound was called inactive in assay [13], in assay [15], in assay [16], in assay [17], in assay [18] and in assay [19]. In addition, the result in [20] was inactive.

For the compound `C=CC(=O)OCC(Br)CBr` (stereo not given), the AC50 in assay [1] was 72.9 µM (active); in assay [3], 52.8 µM (active); in assay [7], 131 µM (active); in [11] it was 65.3 µM (active); in [13], 100 µM (active); in assay [18], 155 µM (active). Besides, the compound was classed as inactive in assay [2], in assay [4], in [5], in [6], in assay [8] and in assay [9]. Also, the outcome in [10], in [12], in [14], in [16], in assay [17] and in assay [19] was inactive.

For `O=C1CCCCCCCCCCCCCCCO1`, the outcome in assay [1], in [2], in assay [3], in assay [4], in assay [5] and in assay [6] was inactive. Further, the compound was classed as inactive in assay [7], in assay [8], in assay [9], in [10], in [11] and in [12]. Also, the compound was called inactive in assay [13], in assay [14], in [15], in [17] and in [20]. Besides, the AC50 in [16] was 122 µM (active); in [18] it was 160 µM (active); in assay [19], 180 µM (active).
